Experimental findings from PubChem BioAssay (NCATS) are described below.

A short description of experiment [1]: AP1 Signaling Pathway (AID 357; active = well fitted curve in either direction with a large enough effect, not every such curve was filed as active; note: % is set by controls: 0 for no effect and ±100 for the full control effect). The conditions noted are these: ME-180 AP-1-bla reporter, EGF-induced, beta-lactamase ratio, 5 h; at 7.69 µM (top of the series) unless noted. Summed up:
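AP-1-bla ME-180 cells with beta-lactamase reporter under AP-1 response element, stimulated with EC50 EGF; compounds titrated, 5 hours at 37 degrees Celsius. CCF4 read at 460/530 nm ratio; positive and negative modulators judged by AC50.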

Experiment [2] addresses Cytochrome P450 1A2 (Homo sapiens) (UniProt P05177). The experiment in a line: p450-cyp1a2 (AID 410; calls by dose curve; note: potency is the fitted concentration of half-maximal effect). Summed up:
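20nM CYP1A2, 100uM Luciferin-ME (=Km), 100mM KPO4; cpd 10 min RT; +NADPH regen, 60 min RT; stop/detect 20 min; luminescence. Normalized to furafylline 57 uM = full inhibition.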

A short description of experiment [3]: NFAT Signaling Pathway (AID 444; active = well fitted curve in either direction with a large enough effect, not every such curve was filed as active;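 note: carbachol stimulus at about its EC50 of 1 µM final; % is set by controls: 0 for no effect and ±100 for the full control effect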). Conditions: Jurkat NFAT-bla M1, carbachol, beta-lactamase ratio, 5 h; at 7.69 µM (top of the series) unless noted. Summed up:
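Jurkat cells carrying an NFAT-driven β-lactamase reporter and co-transfected muscarinic M1 receptor were treated with compound plus carbachol (1 uM final, an EC50 level) for 5 h at 37 °C. CCF4 loading followed for 1 h at RT; 460/530 nm ratio gave %activity.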

The nature of experiment [4]: Stat Signaling Pathway (AID 446; active = well fitted curve in either direction with a large enough effect, not every such curve was filed as active;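 note: ME-180 cervical cancer cells given 40 pM IL-6 alongside compound; SIE-controlled beta-lactamase reporter measured as 460/530 nm FRET emission ratio; % is set by controls: 0 for no effect and ±100 for the full control effect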). Conditions: ME-180 (cervical carcinoma) SIE beta-lactamase reporter, IL-6 stimulated, 5 h; at 7.69 µM (top of the series) unless noted. Summed up:
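Emission at 460 and 530 nm (excitation 405 nm) reports SIE-controlled beta-lactamase in ME-180 cells. Cells received compound with 40 pM IL-6 for 5 hrs at 37 C; data scaled between 300 pM IL-6 and 125 nM JAK-inhibitor controls.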

Experiment [5] deals with Glucocorticoid receptor (Homo sapiens) (UniProt P04150). Description: GR-GFP Redistribution (AID 450;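 active = compounds whose dose series gives a full or clear partial fitted curve of increased nuclear translocation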; note: potency is the fitted concentration of half-maximal effect). The conditions noted are these: U2OS GR-GFP nuclear translocation, laser cytometry, 2 h.
Chain of Glucocorticoid receptor (Homo sapiens) (P04150 whole entry, looked up): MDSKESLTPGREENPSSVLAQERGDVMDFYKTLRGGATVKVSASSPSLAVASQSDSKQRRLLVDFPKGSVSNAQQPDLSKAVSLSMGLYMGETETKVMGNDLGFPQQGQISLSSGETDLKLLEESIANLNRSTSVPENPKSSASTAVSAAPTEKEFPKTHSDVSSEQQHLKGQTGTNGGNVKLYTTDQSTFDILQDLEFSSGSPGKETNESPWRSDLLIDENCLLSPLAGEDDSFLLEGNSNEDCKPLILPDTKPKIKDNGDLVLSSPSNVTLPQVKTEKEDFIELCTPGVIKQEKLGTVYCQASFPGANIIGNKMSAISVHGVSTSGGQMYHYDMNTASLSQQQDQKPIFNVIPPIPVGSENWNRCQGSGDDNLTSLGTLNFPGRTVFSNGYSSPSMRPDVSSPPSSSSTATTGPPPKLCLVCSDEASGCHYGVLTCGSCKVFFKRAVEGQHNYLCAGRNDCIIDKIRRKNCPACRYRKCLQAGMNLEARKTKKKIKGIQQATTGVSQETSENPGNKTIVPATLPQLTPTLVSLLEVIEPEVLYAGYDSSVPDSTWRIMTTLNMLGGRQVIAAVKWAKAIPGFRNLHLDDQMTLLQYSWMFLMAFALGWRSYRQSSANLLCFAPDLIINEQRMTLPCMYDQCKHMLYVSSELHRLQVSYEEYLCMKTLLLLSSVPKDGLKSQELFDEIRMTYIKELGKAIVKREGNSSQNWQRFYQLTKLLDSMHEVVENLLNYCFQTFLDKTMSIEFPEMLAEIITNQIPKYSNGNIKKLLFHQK
The target is the same in experiment [6]. Description: GR-EFC Redistribution (AID 451; calls by dose curve; note: potency is the fitted concentration of half-maximal effect). Conditions: CHO-K1 GR-EFC translocation, beta-gal luminescence, 2 h. Summed up:
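CHO-K1 cells stably expressing nuclear-localized β-gal enzyme acceptor and GR fused C-terminally to the enzyme donor fragment; ligand-driven nuclear translocation restores β-gal by complementation. Compounds titrated up to 46 uM final, 2 h at 37 °C; luminescence read.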

The target in experiment [7] is Mitogen-activated protein kinase 10 (Mus musculus) (UniProt Q61831). The experiment in a line: JNK3 AlphaScreen Assay (AID 530; active = well fitted curve in either direction with a large enough effect, not every such curve was filed as active;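 note: kinase came from lysate of stimulated human HepG2 cells; signal reports phosphorylation of biotinylated GST-cJun 1-79 at Ser73 with 10 µM ATP; % is set by controls: 0 for no effect and ±100 for the full control effect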). Summed up: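 Biotinylated GST-cJun(1-79) served as substrate for JNK3 in HepG2 lysates stimulated with IL-1beta and TNF-alpha. ATP was 10 uM final, pH 7.6. Ser73 phosphorylation was quantified by AlphaScreen (680 nm excitation).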
(Alpha assays give light when donor and acceptor beads are brought close together.)

Experiment [8] concerns the target Cytochrome P450 3A4 (Homo sapiens) (UniProt P08684). The experiment in a line: qHTS Assay for Activators of Cytochrome P450 3A4 (AID 885). Note: nearly all actives have a fitted effect of over 65% in size. Summed up: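 Activators are scored by enhanced luminescence from CYP3A4 conversion of luciferin-PPXE (25uM, equal to KM) to luciferin, after 60 min at RT with an NADPH-regenerating system.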
Background: In qHTS, concentration-response curves come from the screen itself.

Experiment [9] addresses Dual specificity protein kinase CLK4 (Homo sapiens) (UniProt Q9HAZ1). Description: qHTS Assay for Inhibitors of CDC-like Kinase 4 (Kinase-Glo Assay) (AID 1770). Note: nearly all actives have a fitted effect of over 65% in size. Note: potency is the fitted concentration of half-maximal effect. Summed up: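 25 nM Clk4 with 100 uM RS repeat peptide and 1 uM ATP (final) in Tris pH7.5, 10 mM MgCl2, 4.5 h at room temperature. Remaining ATP measured by Kinase-Glo luciferase luminescence.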
For experiment [10] the target is unchanged. The experiment in a line: qHTS Assay for Inhibitors of CDC-like Kinase 4 (ADP-Glo Assay) (AID 1771). Note: nearly all actives have a fitted effect of over 70% in size. Note: potency is the fitted concentration of half-maximal effect. Summed up:
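25 nM Clk4, 100 uM RS peptide, 1 uM ATP (final); 2 mM MgCl2, 0.5 mM EGTA, 2.5 mM DTT, 0.01% Triton X-100; 1 hr RT. ADP-Glo readout: ATP depletion 45 min, conversion/luciferase 30 min, luminescence.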

Experiment [11] has the same target. Description: qHTS Assay for Inhibitors of CDC-like Kinase 4 (ADP-FP Assay) (AID 1795). Note: nearly all actives have a fitted effect of over 60% in size. Note: potency is the fitted concentration of half-maximal effect. Summed up:
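Recombinant Clk4 (6.25 nM) phosphorylated 100 uM RS repeat peptide with 1 uM ATP in 25 mM Tris pH 7.5, 10 mM MgCl2, 0.5 mM EGTA, 2.5 mM DTT, 0.01% Triton X-100 for 1 h. ADP was detected by Transcreener ADP2 competitive fluorescence polarization after 30 min at room temperature.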

Experiment [12] deals with Ubiquitin carboxyl-terminal hydrolase 1 (Homo sapiens) (UniProt O94782). The experiment in a line: Inhibitors of USP1/UAF1: Pilot qHTS (AID 504865).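 Note: rhodamine fluorescence freed from ubiquitin-rhodamine substrate followed over time; top concentration of the series differs between compounds; % is set by controls: 0 for no effect and ±100 for the full control effect; nearly all actives have a fitted effect of over 35% in size.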 The gist of the method: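 USP1/UAF1 complex at 1 nM preincubated 15 min at room temperature with compound, then Ub-Rho substrate added at 150 nM final. Fluorescence (480/540 nm) read kinetically in 50 mM HEPES pH 7.8, 0.5 mM EDTA, 1 mM TCEP, 0.1 mg/ml BSA, 0.01% Tween-20.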
Chain of Ubiquitin carboxyl-terminal hydrolase 1 (Homo sapiens) (O94782 whole entry, looked up): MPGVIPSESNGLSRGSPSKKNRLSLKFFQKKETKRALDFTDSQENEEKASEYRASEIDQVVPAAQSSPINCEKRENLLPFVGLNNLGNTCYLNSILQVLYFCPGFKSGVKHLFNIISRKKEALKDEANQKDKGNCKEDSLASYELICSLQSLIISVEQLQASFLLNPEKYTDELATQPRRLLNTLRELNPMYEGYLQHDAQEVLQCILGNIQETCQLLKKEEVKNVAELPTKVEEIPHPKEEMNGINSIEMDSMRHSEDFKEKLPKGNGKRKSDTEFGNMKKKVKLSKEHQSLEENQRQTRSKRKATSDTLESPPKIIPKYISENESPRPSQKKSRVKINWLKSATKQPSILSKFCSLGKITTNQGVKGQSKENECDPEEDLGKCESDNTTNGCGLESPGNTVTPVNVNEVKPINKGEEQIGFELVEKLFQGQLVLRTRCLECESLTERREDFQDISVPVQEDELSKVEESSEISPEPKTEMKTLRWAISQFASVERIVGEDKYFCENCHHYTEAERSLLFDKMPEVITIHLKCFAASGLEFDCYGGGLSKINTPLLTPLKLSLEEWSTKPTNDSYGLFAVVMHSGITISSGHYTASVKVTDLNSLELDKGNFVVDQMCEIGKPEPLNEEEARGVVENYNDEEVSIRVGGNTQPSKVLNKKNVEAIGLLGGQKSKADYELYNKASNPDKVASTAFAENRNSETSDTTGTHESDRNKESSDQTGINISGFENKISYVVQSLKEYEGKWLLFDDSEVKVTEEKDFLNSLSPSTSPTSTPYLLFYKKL

The nature of experiment [13]: Primary qHTS for small molecule stabilizers of the endoplasmic reticulum resident proteome: Secreted ER Calcium Modulated Protein (SERCaMP) assay (AID 1508630). Note: % is set by controls: 0 for no effect and ±100 for the full control effect. The gist of the method:
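The SH-SY5Y reporter protocol was run at 3 concentrations up to 38.3 uM (primary) or 11 concentrations (follow-up): 16 h compound, 100 nM thapsigargin for 4 h, then extracellular luciferase luminescence.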

The target of experiment [14] is Lysosomal acid glucosylceramidase (Homo sapiens) (UniProt P04062). The experiment in a line: Glucocerebrosidase-p2 (AID 348; in the data active = potency below about 10 µM; note: potency is the fitted concentration of half-maximal effect). The conditions noted are these: purified GBA, blue fluorogenic substrate, 40 min. The gist of the method:
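Normal human glucocerebrosidase (0.2 nM) with blue fluorogenic substrate (80 uM final) in citrate/phosphate pH 5.9 with 10mM sodium taurocholate, 0.01% tween-20; 40 min RT, NaOH/glycine stop; fluorescence Ex 365/Em 440; AC50 from a titration from 0.6 nM upwards.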

Experiment [15] deals with 3',5'-cyclic-AMP phosphodiesterase 4B (Homo sapiens) (UniProt Q07343). The experiment in a line: qHTS Assay for Inhibitors of PDE-IV (AID 607; active = well fitted activation curve with a large enough effect in the main read-out, with a control signal flat, not every such curve was filed as active; note: % of control where 0% means no effect). Summed up:
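The readout is membrane depolarisation from a cAMP-sensing CNG channel, detected with a potential dye at ex 535/em 590. Cells were HEK293-derived (endogenous PDE-IV) at 1000 cells/well, titrated up to 22.9 uM final.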

Experiment [16] has as its target Cytochrome P450 2C9 (Homo sapiens) (UniProt P11712). The experiment in a line: qHTS Assay for Inhibitors and Substrates of Cytochrome P450 2C9 (AID 883). Note: % is set by controls: 0 for no effect and ±100 for the full control effect; nearly all actives have a fitted effect of over 60% in size. Summed up:
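A luminogenic readout tracked human CYP2C9 (10nM) converting deoxyluciferin (100uM, at KM) in 25mM KPO4 during 60 min at 37C with regenerated NADPH. Values normalized to 57uM sulphaphenazole as complete inhibition.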

A number with no mark means an inactive call. Results filed as inconclusive are left out. Activity calls are given as the source filed them. Unless noted, calls come from the whole dose curve; as a rule, active = well fitted curve in the direction sought with a large enough effect; inconclusive = small, poorly fitted or top-dose-only effect, or another doubt; inactive = no such curve, though single readings can be large; an effect the other way counts as inactive or inconclusive.

Chain of Dual specificity protein kinase CLK4 (Homo sapiens) (Q9HAZ1 whole entry, looked up): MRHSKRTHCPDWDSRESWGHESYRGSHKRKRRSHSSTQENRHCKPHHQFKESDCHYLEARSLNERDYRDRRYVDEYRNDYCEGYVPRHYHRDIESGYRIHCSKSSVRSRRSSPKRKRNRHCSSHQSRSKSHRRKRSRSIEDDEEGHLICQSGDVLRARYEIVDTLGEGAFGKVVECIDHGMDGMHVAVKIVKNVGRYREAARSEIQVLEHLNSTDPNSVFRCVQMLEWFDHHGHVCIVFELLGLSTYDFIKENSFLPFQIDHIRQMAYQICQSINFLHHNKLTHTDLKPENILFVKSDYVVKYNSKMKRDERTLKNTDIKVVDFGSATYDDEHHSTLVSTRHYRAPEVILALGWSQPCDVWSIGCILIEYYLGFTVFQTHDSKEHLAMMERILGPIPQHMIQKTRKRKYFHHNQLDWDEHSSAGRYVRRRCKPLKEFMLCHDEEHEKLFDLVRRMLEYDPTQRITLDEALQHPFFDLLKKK
Chain of Lysosomal acid glucosylceramidase (Homo sapiens) (P04062 whole entry, looked up): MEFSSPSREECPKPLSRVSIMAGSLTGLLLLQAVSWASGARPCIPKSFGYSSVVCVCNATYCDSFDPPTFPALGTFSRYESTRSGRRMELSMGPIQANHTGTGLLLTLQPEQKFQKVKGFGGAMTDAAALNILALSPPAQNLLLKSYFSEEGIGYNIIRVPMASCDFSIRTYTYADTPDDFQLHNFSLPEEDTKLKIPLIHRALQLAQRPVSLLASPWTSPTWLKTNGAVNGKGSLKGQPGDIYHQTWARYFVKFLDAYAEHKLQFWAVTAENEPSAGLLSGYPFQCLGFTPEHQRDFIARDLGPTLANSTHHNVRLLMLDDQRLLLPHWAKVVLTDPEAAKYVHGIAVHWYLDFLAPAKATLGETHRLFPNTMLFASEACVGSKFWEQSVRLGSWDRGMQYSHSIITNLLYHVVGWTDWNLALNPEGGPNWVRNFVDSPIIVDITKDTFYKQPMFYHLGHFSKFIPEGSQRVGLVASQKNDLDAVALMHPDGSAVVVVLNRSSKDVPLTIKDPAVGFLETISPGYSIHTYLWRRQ
Chain of 3',5'-cyclic-AMP phosphodiesterase 4B (Homo sapiens) (Q07343 whole entry, looked up): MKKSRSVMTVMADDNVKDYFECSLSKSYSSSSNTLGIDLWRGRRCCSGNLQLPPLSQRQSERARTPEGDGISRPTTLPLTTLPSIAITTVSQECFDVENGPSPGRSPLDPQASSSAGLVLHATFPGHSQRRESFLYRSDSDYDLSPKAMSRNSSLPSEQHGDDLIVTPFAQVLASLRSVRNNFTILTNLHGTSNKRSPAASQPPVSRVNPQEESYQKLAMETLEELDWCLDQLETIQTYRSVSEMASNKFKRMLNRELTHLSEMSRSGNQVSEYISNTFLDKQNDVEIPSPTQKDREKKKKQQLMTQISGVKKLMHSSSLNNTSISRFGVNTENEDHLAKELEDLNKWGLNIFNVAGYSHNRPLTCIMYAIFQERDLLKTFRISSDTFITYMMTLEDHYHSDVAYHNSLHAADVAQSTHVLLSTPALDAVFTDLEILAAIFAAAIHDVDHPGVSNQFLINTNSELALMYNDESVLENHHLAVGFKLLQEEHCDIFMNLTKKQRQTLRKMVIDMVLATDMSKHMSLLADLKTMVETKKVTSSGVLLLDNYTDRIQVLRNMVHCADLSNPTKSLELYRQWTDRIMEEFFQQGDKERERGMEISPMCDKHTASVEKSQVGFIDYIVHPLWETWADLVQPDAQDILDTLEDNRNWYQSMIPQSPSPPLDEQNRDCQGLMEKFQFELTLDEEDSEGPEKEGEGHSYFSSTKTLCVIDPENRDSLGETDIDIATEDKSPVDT
Chain of Cytochrome P450 3A4 (Homo sapiens) (P08684 whole entry, looked up): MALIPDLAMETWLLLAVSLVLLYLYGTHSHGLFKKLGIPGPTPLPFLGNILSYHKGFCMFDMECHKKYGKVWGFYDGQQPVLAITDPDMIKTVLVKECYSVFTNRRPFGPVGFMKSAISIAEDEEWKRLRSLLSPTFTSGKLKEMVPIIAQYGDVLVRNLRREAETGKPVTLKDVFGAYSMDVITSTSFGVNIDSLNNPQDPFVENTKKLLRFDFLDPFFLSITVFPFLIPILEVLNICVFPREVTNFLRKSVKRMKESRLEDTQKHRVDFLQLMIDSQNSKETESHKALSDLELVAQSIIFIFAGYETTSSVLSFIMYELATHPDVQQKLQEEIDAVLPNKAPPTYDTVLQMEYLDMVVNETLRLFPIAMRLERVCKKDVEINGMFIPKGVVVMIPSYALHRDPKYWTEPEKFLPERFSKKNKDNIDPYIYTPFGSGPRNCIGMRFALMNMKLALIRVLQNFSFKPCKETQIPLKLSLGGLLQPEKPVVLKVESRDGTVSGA
Chain of Cytochrome P450 1A2 (Homo sapiens) (P05177 whole entry, looked up): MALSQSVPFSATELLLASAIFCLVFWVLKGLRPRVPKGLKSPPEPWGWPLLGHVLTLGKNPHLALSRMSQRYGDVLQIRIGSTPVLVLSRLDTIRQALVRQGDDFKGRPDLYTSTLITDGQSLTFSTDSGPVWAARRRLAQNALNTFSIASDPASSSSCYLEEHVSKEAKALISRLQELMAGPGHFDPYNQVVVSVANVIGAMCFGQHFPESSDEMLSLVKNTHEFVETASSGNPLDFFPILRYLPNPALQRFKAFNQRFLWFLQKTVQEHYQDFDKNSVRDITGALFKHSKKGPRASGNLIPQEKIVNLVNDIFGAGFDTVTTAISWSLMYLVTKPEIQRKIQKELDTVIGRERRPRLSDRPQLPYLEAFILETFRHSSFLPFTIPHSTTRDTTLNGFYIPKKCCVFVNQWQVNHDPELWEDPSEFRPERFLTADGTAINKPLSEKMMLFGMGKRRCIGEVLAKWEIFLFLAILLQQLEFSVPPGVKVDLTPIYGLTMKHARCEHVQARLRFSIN
Chain of Cytochrome P450 2C9 (Homo sapiens) (P11712 whole entry, looked up): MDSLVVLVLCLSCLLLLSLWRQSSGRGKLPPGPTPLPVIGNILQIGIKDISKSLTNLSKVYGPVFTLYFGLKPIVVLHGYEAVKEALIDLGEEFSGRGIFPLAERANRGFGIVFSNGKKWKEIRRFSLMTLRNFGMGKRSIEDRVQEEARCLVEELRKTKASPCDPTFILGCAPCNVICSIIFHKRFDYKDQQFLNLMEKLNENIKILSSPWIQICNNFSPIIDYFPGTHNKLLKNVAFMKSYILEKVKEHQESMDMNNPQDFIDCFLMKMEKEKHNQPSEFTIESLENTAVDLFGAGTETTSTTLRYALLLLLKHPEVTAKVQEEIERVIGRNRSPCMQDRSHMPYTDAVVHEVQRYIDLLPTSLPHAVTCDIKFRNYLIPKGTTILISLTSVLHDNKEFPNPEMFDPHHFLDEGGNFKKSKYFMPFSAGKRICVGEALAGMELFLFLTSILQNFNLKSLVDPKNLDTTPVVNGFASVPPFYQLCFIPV

Regarding `O=c1c(-c2cccc(Cl)c2)nc2cncnc2n1-c1ccccc1`, the activity change, negative = inhibition was -18.9% in experiment [1] and 9.76% in experiment [3]. The Potency in experiment [2] was 2 µM (active); in [5] it was above 9.22 µM; in [6], above 46 µM. Moreover, in experiment [4], the activity, negative = inhibition is 0.546%. The Potency result in experiment [7], in experiment [8], in experiment [9], in [10], in experiment [11] and in [12] was “inactive” in each case. For the same compound, the result in experiment [13] was inactive.
On to `CN(C)c1ncnc2ccc(-c3ccc4c(c3)OCO4)cc12`, for which the Potency is above 11.4 µM in experiment [14]; above 46 µM in experiment [5]; above 46 µM in [6]; 0.199 µM (active) in experiment [9]; 0.158 µM (active) in [10]; 0.1 µM (active) in experiment [11]. Further, in [3], the activity change, negative = inhibition was -4.71%. Further, the activity, negative = inhibition in [4] is 1.73%. The Potency result in experiment [7], in [15] and in experiment [12] was “inactive” in each case. Moreover, the result in experiment [13] was inactive.
Take `COc1cccc(Cn2c(=O)c(-c3cc(F)cc(F)c3)nc3cnc(N4CCOCC4)nc32)c1`: the Potency was above 11.4 µM in experiment [14], above 9.22 µM in experiment [5] and above 46 µM in experiment [6]. Further, the activity change, negative = inhibition in experiment [3] was 5.53%. The activity, negative = inhibition in experiment [4] is 24.5%. For the same compound, the Potency result in [7], in [15], in experiment [16], in experiment [9], in experiment [10] and in experiment [11] was “inactive” in each case. The Potency entry in [12] is “inactive”. For the same compound, in experiment [13], the outcome was inactive.
